Data as given in PubChem BioAssay (NCI).
The panel holds about 83,000 compounds, 20% with a hit somewhere; the sample as a whole holds those more often.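 The test compound was applied at a single concentration to cells in 96-well plates for 48 hours, and percent growth was recorded.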 Values without a mark were called inactive. Active and inactive are the calls of the source. Rule for the calls: active = growth percent below 10; inactive = the rest.

System: HOP-62 NSCLC
Test: NCI-60 one-dose screen, 48 h (100 = growth as untreated, 0 = no growth, -100 = all killed)
Details: 10 µM unless noted

| Structure (SMILES) | growth |
| --- | --- |
| COC(=O)c1sccc1-c1cc(O)c(C(=O)Nc2ccccc2)s1 | 92.2% |
| O=C(C1=Cc2cc3ccccc3n2Cc2cnnn21)c1ccc(F)cc1 | 109% |
| Cc1cccc(N2C(=O)/C(=C/C(Cl)=C/c3ccc([N+](=O)[O-])cc3)SC2=S)c1C | 17.2% |
| CS(=O)/C(C#N)=C\C=C\c1cccc(Cl)c1 (stereo not given) | 17.1% |
| CCOC(=O)/C=C1\S/C(=N\Nc2cc(=O)[nH]c3ccc(Br)cc23)N(c2ccccc2)C1=O | 91.2% |
| Cc1ccc2nc(-c3ccc(C(=O)N/N=C/c4ccc([N+](=O)[O-])cc4)cc3)[nH]c2c1 | 108% |
| COc1ccc(/C=C/C(c2cc(OC)c(OC)c(OC)c2)n2cncn2)cc1O (stereo not given) | 22.5% |
| CCCCCCCCCCCCCCCCCCOc1ccccc1CC(=O)NCC[N+](C)(C)C | 5.94% (active) |
| CCOC(=O)c1c(C)nc2ccccc2c1/C=C/c1ccc(F)cc1 | 80.9% |
| N#Cc1c(-c2ccccc2)cc(-c2ccccc2)n(CCCCC(=O)NO)c1=O | 21.1% |
| COc1cc(Cc2cc(OC)c(O)c(OC)c2)cc(OC)c1O | 88.9% |
| COc1cc(/C=C/c2cc(/C=C/c3ccc(O)c(OC)c3)n(C(=O)Nc3ccc(Cl)cc3)n2)ccc1O | 17.1% |
| NS(=O)(=O)c1ccc(C(=O)NN2C(=O)c3ccccc3C2=O)cc1 | 108% |
| CS(=O)(=O)c1ccc(-c2nc3ccccc3n2CC(=O)N/N=C/c2ccccc2)cc1 | 89% |
| CCn1cc(C(=O)N/N=C/c2cccc(F)c2)c(=O)c2cc(F)c(N3CCNC(C)C3)c(F)c21 (stereo not given) | 86.5% |
| CCCC(=O)NC(c1ccc2c(c1)OCO2)c1cc(Cl)c2cccnc2c1O (stereo not given) | 23.1% |
| O=C(c1cccc(N2CCOCC2)n1)c1c[nH]c2ccccc12 | 87.6% |
| Cc1cc(C(=O)CCCC(=O)c2cc(C)c(O)c(C)c2)cc(C)c1O | 98.9% |
| O=C(/C=C/c1ccccc1)c1cccc2ccccc12 | 37.7% |
| CNC(=O)c1cc(Oc2ccc3c(c2)sc2nc(-c4ccc(NC(=O)[C@@H](NC(=O)OC)C(C)C)cc4)cn23)ccn1 | 82.5% |

| Structure (SMILES) | growth |
| --- | --- |
| FC(F)(F)c1[nH]ncc1-c1nc2ccc3[nH]ncc3c2c2c1CCCC2 | 1.07% (active) |
| COC(=O)c1ccc2c(c1)c1c(C)c3cnccc3c(C)c1n2C | -24.7% (active) |
| CC1=C2[C@@H](CC1)[C@]1(C)O[C@@](C3CCNCC3)(C[C@H]1OC(=O)CO)[C@H]2OC(=O)/C=C/c1ccccc1 | 94.5% |
| CCOC(=O)CC1CSC(N/N=C/c2ccc(F)c(Br)c2)=N1 (stereo not given) | 94.2% |
| O=C1/C(=C/c2cccc(Br)c2)COc2ccc(O)cc21 | 86.6% |
| O=C(Cn1nc(-c2cccc3ccccc23)ccc1=O)NCc1cccc(Cl)c1 | 72.2% [50 µM] |
| COc1cc(O)c2c(=O)c3c(CC=C(C)C)cc(OC)c(O)c3oc2c1 | 25.4% |
| Nc1ccc(Br)cc1C(F)(F)F | 102% |
| O=C(Nc1ccc(Oc2cccc(Cl)c2)c(Cl)c1)c1cccnn1 | 101% |
| COc1cccc(-c2cn3nc(-c4cn(C)c5ccccc45)sc3n2)c1 | 96.5% |
| c1ccc(-c2c(-c3ccccc3)[n+](Cc3ccc4ccccc4c3)cn2Cc2ccc3ccccc3c2)cc1 | -86.1% (active) |
| COc1ccc(C2[C@@H](c3ccccc3)C(=O)N2c2cc(OC)c(OC)c(OC)c2)cc1F (stereo not given in full) | 19.1% |
| CC(C)CCC[C@@H](C)[C@H]1CC[C@H]2[C@@H]3CC=C4c5sc(Nc6cc(C(F)(F)F)cc(C(F)(F)F)c6)nc5CC[C@]4(C)[C@H]3CC[C@]12C | 81.9% |
| Nc1cc(C(=O)O)cc(-n2c(O)c(C=C3N=c4ccccc4=N3)sc2=S)c1 | 100% |
| COc1cccc(CNc2c3ccccc3nc3ccccc23)c1OC | 51.2% |
| Clc1ccc(Nc2ncc(Cc3cccc(Cl)c3Cl)s2)cc1 | 108% |
| CCOC(=O)c1cnn(CC(C)O)c1NC(=O)NCc1cccc(F)c1 (stereo not given) | 100% |
| C=C1C(=O)O[C@@H]2C3C(=C(C)CC[C@@H]12)CC1O[C@]13C (stereo not given in full) | 94.1% [6.75 µM] |
| CCOC(=O)C1=C(c2ccccc2)N=C2N(c3ccccc3)N=C(C(C)=O)N2C1c1ccc(F)cc1 (stereo not given) | 98.6% |
| CCCOC(=O)Nc1nc2ccc(SCC)cc2s1 | 81.4% |

System: NCI-H460 lung
Test: as above
Details: 10 µM unless noted

| Structure (SMILES) | growth |
| --- | --- |
| COC(=O)c1sccc1-c1cc(O)c(C(=O)Nc2ccccc2)s1 | 104% |
| O=C(C1=Cc2cc3ccccc3n2Cc2cnnn21)c1ccc(F)cc1 | 106% |
| Cc1cccc(N2C(=O)/C(=C/C(Cl)=C/c3ccc([N+](=O)[O-])cc3)SC2=S)c1C | 21% |
| CS(=O)/C(C#N)=C\C=C\c1cccc(Cl)c1 (stereo not given) | 3.71% (active) |
| CCOC(=O)/C=C1\S/C(=N\Nc2cc(=O)[nH]c3ccc(Br)cc23)N(c2ccccc2)C1=O | 95.9% |
| Cc1ccc2nc(-c3ccc(C(=O)N/N=C/c4ccc([N+](=O)[O-])cc4)cc3)[nH]c2c1 | 102% |
| COc1ccc(/C=C/C(c2cc(OC)c(OC)c(OC)c2)n2cncn2)cc1O (stereo not given) | 13.3% |
| CCCCCCCCCCCCCCCCCCOc1ccccc1CC(=O)NCC[N+](C)(C)C | 22.5% |
| CCOC(=O)c1c(C)nc2ccccc2c1/C=C/c1ccc(F)cc1 | 81.7% |
| N#Cc1c(-c2ccccc2)cc(-c2ccccc2)n(CCCCC(=O)NO)c1=O | 73% |
| COc1cc(Cc2cc(OC)c(O)c(OC)c2)cc(OC)c1O | 99.1% |
| COc1cc(/C=C/c2cc(/C=C/c3ccc(O)c(OC)c3)n(C(=O)Nc3ccc(Cl)cc3)n2)ccc1O | 9.41% (active) |
| NS(=O)(=O)c1ccc(C(=O)NN2C(=O)c3ccccc3C2=O)cc1 | 112% |
| CS(=O)(=O)c1ccc(-c2nc3ccccc3n2CC(=O)N/N=C/c2ccccc2)cc1 | 107% |
| CCn1cc(C(=O)N/N=C/c2cccc(F)c2)c(=O)c2cc(F)c(N3CCNC(C)C3)c(F)c21 (stereo not given) | -79% (active) |
| CCCC(=O)NC(c1ccc2c(c1)OCO2)c1cc(Cl)c2cccnc2c1O (stereo not given) | 22.7% |
| O=C(c1cccc(N2CCOCC2)n1)c1c[nH]c2ccccc12 | 86.7% |
| Cc1cc(C(=O)CCCC(=O)c2cc(C)c(O)c(C)c2)cc(C)c1O | 112% |
| O=C(/C=C/c1ccccc1)c1cccc2ccccc12 | 10.6% |
| CNC(=O)c1cc(Oc2ccc3c(c2)sc2nc(-c4ccc(NC(=O)[C@@H](NC(=O)OC)C(C)C)cc4)cn23)ccn1 | 87.6% |

| Structure (SMILES) | growth |
| --- | --- |
| FC(F)(F)c1[nH]ncc1-c1nc2ccc3[nH]ncc3c2c2c1CCCC2 | 5.86% (active) |
| COC(=O)c1ccc2c(c1)c1c(C)c3cnccc3c(C)c1n2C | -32.4% (active) |
| CC1=C2[C@@H](CC1)[C@]1(C)O[C@@](C3CCNCC3)(C[C@H]1OC(=O)CO)[C@H]2OC(=O)/C=C/c1ccccc1 | 94.1% |
| CCOC(=O)CC1CSC(N/N=C/c2ccc(F)c(Br)c2)=N1 (stereo not given) | 112% |
| O=C1/C(=C/c2cccc(Br)c2)COc2ccc(O)cc21 | 92.2% |
| O=C(Cn1nc(-c2cccc3ccccc23)ccc1=O)NCc1cccc(Cl)c1 | 32.2% [50 µM] |
| COc1cc(O)c2c(=O)c3c(CC=C(C)C)cc(OC)c(O)c3oc2c1 | 12.5% |
| Nc1ccc(Br)cc1C(F)(F)F | 111% |
| O=C(Nc1ccc(Oc2cccc(Cl)c2)c(Cl)c1)c1cccnn1 | 99.8% |
| COc1cccc(-c2cn3nc(-c4cn(C)c5ccccc45)sc3n2)c1 | 101% |
| c1ccc(-c2c(-c3ccccc3)[n+](Cc3ccc4ccccc4c3)cn2Cc2ccc3ccccc3c2)cc1 | -78.6% (active) |
| COc1ccc(C2[C@@H](c3ccccc3)C(=O)N2c2cc(OC)c(OC)c(OC)c2)cc1F (stereo not given in full) | 5.92% (active) |
| CC(C)CCC[C@@H](C)[C@H]1CC[C@H]2[C@@H]3CC=C4c5sc(Nc6cc(C(F)(F)F)cc(C(F)(F)F)c6)nc5CC[C@]4(C)[C@H]3CC[C@]12C | 105% |
| Nc1cc(C(=O)O)cc(-n2c(O)c(C=C3N=c4ccccc4=N3)sc2=S)c1 | 98% |
| COc1cccc(CNc2c3ccccc3nc3ccccc23)c1OC | 11.6% |
| Clc1ccc(Nc2ncc(Cc3cccc(Cl)c3Cl)s2)cc1 | 97.6% |
| CCOC(=O)c1cnn(CC(C)O)c1NC(=O)NCc1cccc(F)c1 (stereo not given) | 105% |
| C=C1C(=O)O[C@@H]2C3C(=C(C)CC[C@@H]12)CC1O[C@]13C (stereo not given in full) | 101% [6.75 µM] |
| CCOC(=O)C1=C(c2ccccc2)N=C2N(c3ccccc3)N=C(C(C)=O)N2C1c1ccc(F)cc1 (stereo not given) | 100% |
| CCCOC(=O)Nc1nc2ccc(SCC)cc2s1 | 79.6% |
